Compound activity: PubChem BioAssay, Center for Chemical Genomics, University of Michigan
CDC25B CDK2 inh: human CDC25B-CDK2/CyclinA binding inhibition; HTRF CDC25B-CDK2/CyclinA binding, anti-His/anti-Flag; hits give high values; z-score (concentration not given with the values); 94,000 compounds, 0.72% hits; P30305+P24941; in the data active = z-score above about 3.2
HIV TAR-Tat: HIV-1 TAR-Tat binding disruption. HIV-1 TAR RNA, Tat peptide displacement FRET; hits give high values. z-score (test concentration not listed). 100,000 compounds, 0.6% hits; active = z-score of 3 or more in at least 2 runs
Active calls of the source: *; nt = no result shown. Compounds with a hit are over-represented: about 0.86% of the library has one in this group of screens.

SMILES | CDC25B CDK2 inh | HIV TAR-Tat
CC(=O)NCCN1C(=S)N(c2ccc(Cl)cc2)C(=O)C1CC(=O)Nc1ccc(F)cc1 (stereo not drawn) | 0.06 | nt
CCOC(=O)N1CCC(NC(=O)C2CCN(c3nn4c(=O)cc(C)nc4s3)CC2)CC1 | 0.17 | 1.7
COc1cc2[nH]c3c(=O)n(CCN4CCCCC4C)cnc3c2cc1OC (stereo not drawn) | -1.1 | 6.4*
CC(C)(C)NC(=O)COCc1cc(-c2ccco2)on1 | nt | -0.46
CC(=O)Oc1cc2c(C(=O)NC3CCS(=O)(=O)C3)c(C)oc2c2ccccc12 (stereo not drawn) | 10* | -7.7
O=C1OCCC1N1C(=O)c2ccccc2C1=O (stereo not drawn) | 0.22 | nt
COc1cccc(C2N3CC4(C)CN2CC(c2ccccc2)(C3)C4=O)c1O (stereo not drawn) | -2.2 | 4.2*
O=c1c2c3c(sc2nnn1CCCOc1ccccc1)CCCC3 | 1 | 1.5
O=C(O)c1ccc(-c2cc(C(=O)O)c3c(-c4ccccc4)[nH]nc3n2)cc1 | nt | 1.8
COc1ccc(-c2cc(-c3cccnc3)c(C#N)c(N)n2)cc1 | -0.24 | 3.2*
C=CCNC(=O)c1ccc2snnc2c1 | -0.87 | 0.7
Cc1ccc2cc(-c3noc(-c4ccco4)n3)c(=O)[nH]c2c1 | 2 | 0.78
CCOC(=O)c1nn(-c2ccccc2)c(=O)c2c(N)scc12 | 19* | -4.9
O=S(=O)(Nc1ccc(Cl)cc1)c1cccc2nonc12 | -0.45 | nt
Cc1cc2c(cc1S(=O)(=O)Nc1ccc(Cl)cc1)OCCN2C | nt | 2.5
CCC(C)N1C(=O)C2C(C(=O)Nc3ccc(C)c(C)c3)C3C=CC2(O3)C1C(=O)NC1CCCCC1 (stereo not drawn) | -0.39 | nt
Cc1ccc(N2CCn3c2nc2c3c(=O)n(C)c(=O)n2C)cc1 | nt | 2.5
O=C1c2ccccc2-c2onc3c(N4CCCCC4)cc(NCCO)c1c23 | 12 | 23*
COc1cccc(CC2C(=O)Nc3ccccc32)c1 (stereo not drawn) | -0.8 | -0.79
O=C1c2ccccc2-c2onc3c(N4CCOCC4)cc(N4CCOCC4)c1c23 | -0.66 | 0.31
CC1CCCCC1NC(=O)COCc1cc(-c2ccc3c(c2)OCO3)on1 (stereo not drawn) | nt | 2.6
Cc1c(Br)sc(Br)c1-c1ccccc1 | -1.1 | nt
O=c1c2c(nc(SCCO)n1C1CCCC1)-c1ccccc1CC21CCCC1 | -0.43 | 1.6
N#CC1=C2SCN(CCc3ccccc3)CN2C(=O)CC1c1cccs1 (stereo not drawn) | 3.7* | -0.38
CN1CCc2c(n(CC(O)CN3C(=O)c4ccccc4S3(=O)=O)c3ccccc23)C1=O (stereo not drawn) | 19* | 0.59
SMILES | CDC25B CDK2 inh | HIV TAR-Tat
Cc1ccccc1Cn1c(C)c(C2CCN(S(=O)(=O)c3cnc[nH]3)CC2)c2ccccc21 | nt | 0.62
CSc1ccc(C2CC(=O)N3CN(c4ccccc4)CSC3=C2C#N)cc1 (stereo not drawn) | 4.1* | -1.2
CC(C)OC(=O)C(C(=O)C(F)(F)F)c1cc(NS(=O)(=O)c2ccccc2)c2ccccc2c1O (stereo not drawn) | -0.59 | nt
Cc1cc2oc(C(=O)Nc3sc4c(c3C(=O)NCc3ccco3)CCC4)cc(=O)c2cc1C | 6.6* | 12*
COC(=O)c1cscc1OC(=O)c1ccc(C(F)(F)F)cc1 | 17* | nt
CCC(C)N1C(=O)c2cc3occc3n2CC1(C)C(=O)NC1CCC(C)CC1 (stereo not drawn) | nt | 5.3
O=C(O)CSCC(=O)Nc1nc(SCc2ccc(Cl)cc2)n[nH]1 | 7* | nt
C[C@@H]1O[C@@H](OC[C@H]2O[C@@H](Oc3c(-c4ccc(O)c(O)c4)oc4cc(O)cc(O)c4c3=O)[C@H](O)[C@@H](O)[C@@H]2O)[C@H](O)[C@H](O)[C@H]1O | nt | 11*
COc1cc(C2CC(=O)N3CN(Cc4ccccc4)CSC3=C2C#N)ccc1O (stereo not drawn) | 4* | -0.46
C/C(=C\c1ccccc1)c1nnc2[nH]c(=O)n(C)c(=O)c2n1 | -0.65 | 19*
COC(=O)c1cc(C)c2c(=O)n(C)c(=O)n(C)c2n1 | -1.3 | 2.6
Cc1cccc(-c2nc(CSc3nnc(C)n4c3cc3occc34)c(C)o2)c1 | nt | 1.6
CCSc1ncc2c(=O)n(CC(=O)NC3CCCC3)cnc2n1 | nt | 0.72
CCc1ccc(S(=O)(=O)Nc2cc(Br)c(O)c3ccccc23)cc1 | 18* | nt
O=c1cc2cc(O)[nH]c(=O)c2c(O)[nH]1 | 19* | nt
O=c1cc(-c2cc(O)c(O)c(O)c2)oc2cc(O)cc(O)c12 | nt | 10*
O=C(COCc1cc(-c2cccs2)on1)Nc1ccccc1Br | nt | 10*
Cc1c(C(=O)C(=O)N(C)C2CCCCC2)c2ccccc2n1C | -0.8 | nt
CC1CCC(NC(=O)C2(C)Cn3c(cc4occc43)C(=O)N2Cc2ccco2)CC1 (stereo not drawn) | nt | 19*
CC(=O)Nc1nc(C)c(-c2csc(Nc3ccc(Cl)cc3)n2)s1 | -0.18 | -0.3
Cc1cc2nc(C)n(Cc3ccccc3F)c2cc1C | -0.57 | -0.16
O=c1c(O[C@@H]2OC([C@H](O)CO)[C@H](O)[C@H]2O)c(-c2ccc(O)c(O)c2)oc2cc(O)cc(O)c12 (stereo partly drawn) | nt | 27*
CC(=O)N1CCN(CCn2c(C)c3c(=O)n(-c4nc5ccccc5s4)[nH]c3cc2=O)CC1 | -0.61 | 0.25
Cc1ccc(-c2cc(C(=O)O)c3c(-c4ccccc4)[nH]nc3n2)cc1 | nt | 0.86
Cc1ccc(S(=O)(=O)NCc2cccn2Cc2ccccc2C)cc1C | nt | 1.5
SMILES | CDC25B CDK2 inh | HIV TAR-Tat
Cc1ccc(CSc2nc3c(c(=O)[nH]2)C(c2cc(C)ccc2C)CC(=O)N3)cc1 (stereo not drawn) | -1.4 | 1.5
COc1ccc(N2CSC3=C(C#N)C(c4ccc(Br)cc4)CC(=O)N3C2)c(OC)c1 (stereo not drawn) | 2.4 | 0.32
CC(C)C(NS(=O)(=O)c1cccs1)C(=O)NCCCN1CCCCC1 (stereo not drawn) | nt | 0.42
CC1CCC(NC(=O)C2CCN(S(=O)(=O)c3ccc4[nH]c(=O)ccc4c3)CC2)CC1 (stereo not drawn) | nt | 2.8
O=C1CC(CSc2nccc(-c3cccnc3)n2)=NN1c1ccc(Cl)cc1 | -0.37 | nt
C=CCN1/C(=C/c2cc[n+](C)cc2)Sc2ccccc21 | 0.36 | 4.1*
CN1CCc2c(sc3c2CNC(c2ccc(F)cc2)c2cccn2-3)C1 (stereo not drawn) | 2.2 | -2.2
Cc1nc2nc(-c3ccco3)[nH]n2c(=O)c1Cc1ccccc1 | 13* | 1.1
COc1cc(/C=C/C(=O)O)ccc1O | nt | 1.5
Cc1c(C(=O)NCCCN2CCOCC2)sc2nc3n(c(=O)c12)CCCCC3 | nt | 1.5
O=C(NC1CCCCC1)C1=Cc2cc(Br)ccc2OC=C1 | -1.5 | 0.06
Cc1nc2ccccc2c2c1C(=O)N(CC(C)C)C2=O | -0.98 | -0.86
CC(C)Cc1nn2c(=O)cc(CSc3nnc(-c4ccccc4)o3)nc2s1 | -2.1 | 1.5
O=S(=O)(O)c1cc[n+]([O-])cc1 | 4.4* | nt
CCOC(=O)c1ccc(N2CCCCC2)c(N)c1 | -0.16 | nt
CCOC(=O)c1nc(NC(C)CC)c2c(C)noc2n1 (stereo not drawn) | nt | 0.24
CCCCC(CC)C1OC(C)CC(C)(C)O1 (stereo not drawn) | -2 | nt
